Test results taken from PubChem BioAssay AID504834 (National Center for Advancing Translational Sciences (NCATS), 2011).
Where “and” joins values, the source holds several entries; their conditions need not be identical. Equal values may be shown once. Screen size: about 320,000 compounds; about 22,000 (6.9%) were called active. About 27% were inconclusive and are not listed. What follows is part of a selection rich in actives, with near analogues and random picks from the rest. Where a call stands in place of a potency, no number is given. A number with no mark means an inactive call. Calls come from the whole dose curve; as a rule, active = well fitted inhibition curve with a large enough effect; inconclusive = small, poorly fitted or top-dose-only effect, or another doubt; inactive = no such curve, though single readings can be large or run the other way.

Test: Primary qHTS for delayed death inhibitors of the malarial parasite plastid, 96 hour incubation
Details: P. falciparum luciferase reporter growth; series mostly up to 28.7 µM
Description: The goal of this screen is to discover new antimalarial compounds that act by inhibiting the development of the apicoplast in the malarial parasite Plasmodium falciparum. The biochemical processes that make this organelle essential for erythrocytic stage parasites are not well understood. However, antibiotics such as azithromycin and tetracycline, which target the apicoplast translational machinery, have a potent antimalarial effect.
We have developed a cell-based assay that measures parasite growth based on the expression of an integrated copy of a firefly luciferase reporter. To detect small molecules that cause this "delayed death" phenotype, erythrocytes infected with the luciferase-expressing parasites were incubated with compounds for either one or two generations, corresponding to 48 and 96 hours, respectively. Compounds that inhibit parasite growth in the second generation, but not the first, should be enriched in antimalarials that target the apicoplast. Growth inhibition is detected by a decrease in luciferase activity.
Assay Provider: David Fidock and Eric Ekland, Columbia University
Keywords: NIH Roadmap, MLPCN, MLI, MLSMR, qHTS, NCGC, qHTS, malaria, luciferase, viability
Four microliters of infected erythrocytes (2% hematocrit, 0.05% parasitemia final concentration) in culture medium were dispensed and the plates incubated for 96 hours at 37 C in 5% CO2. Two microliters of luciferase detection reagent was added and luminescence was detected by a ViewLux (PerkinElmer) reader.
Potency is the fitted concentration of half-maximal effect.

| SMILES | Potency | activity change, negative = inhibition |
| --- | --- | --- |
| Cc1ccc(-c2nnc(SCC(=O)N/N=C/c3cccs3)n2-c2ccc(C)cc2)cc1 | 13.1 µM (active) |  |
| CC1Cc2ccccc2N1C(=O)CSc1nnc(-c2ccc(S(=O)(=O)N3CCCC3)cc2)n1C (stereo unspecified) | inactive |  |
| CCOC(=O)C(C)N(c1ccccc1Cl)S(C)(=O)=O (stereo unspecified) | inactive |  |
| CCOc1ccc2sc(NS(=O)(=O)c3ccc(N)cc3)nc2c1 | inactive |  |
| Cc1ccc(-n2c(C)nnc2SCC(=O)NC2CC2)cc1 | inactive |  |
| CCOC(=O)c1cc2c(nc1NC(=S)Nc1ccccc1)CC(C)(CC)OC2 (stereo unspecified) | 13.1 µM (active) |  |
| COC(=O)CN1C(=O)[C@H]2[C@@H](/C=C/c3ccccc3)N3C(=O)CN(CC4CC4)C(=O)[C@@]3(Cc3ccccc3)[C@H]2C1=O | inactive |  |
| O=C(CN1CCN(c2ccccn2)CC1)Nc1ccc(Br)cc1 | inactive |  |
| CCC1CCCCN1C(=O)CSc1nc(C)cc(C)n1 (stereo unspecified) | inactive |  |
| O=S(=O)(NC(=S)Nc1ccccc1)c1ccc(F)cc1 | inactive |  |
| CCCC1=Nc2cc(C(=O)NCc3ccco3)ccc2Sc2ccccc21 | 2.94 µM (active) |  |
| COc1ccc(S(=O)(=O)N2CCOCC2)cc1C(=O)Nc1nc2ccccc2s1 | inactive |  |
| CC[N+](C)(CC)CCC[n+]1c(-c2ccccc2)c2cc(N)ccc2c2ccc(N)cc21 | 0.233 µM (active) |  |
| CN1CCN(CC(=O)Nc2cccc([N+](=O)[O-])c2)CC1 | inactive |  |
| CCNC(=O)CC1C(=O)N(c2ccc(OC)cc2)C(=O)N1CCOC (stereo unspecified) | inactive |  |
| COc1cccc(N2CC(NS(=O)(=O)c3cccs3)CC2=O)c1 (stereo unspecified) | inactive |  |
| CCN1CCN(Cc2nc3c(c(=O)n(C)c(=O)n3C)n2CC(=O)c2ccccc2)CC1 | inactive |  |
| COc1ccc2c(c1)C(NS(=O)(=O)OCC(Cl)(Cl)Cl)CCC2 (stereo unspecified) | inactive |  |
| CCCn1c2ccccc2c2cnn(CC(=O)NCCCN3CCCCC3CC)c(=O)c21 (stereo unspecified) | inactive |  |
| COCCNC(=O)c1ccc(Cn2c(SCC(=O)NCC3CCCO3)nc3ccc(Br)cc3c2=O)cc1 (stereo unspecified) | inactive |  |
| Cc1ccc(C(=O)NCC(=O)OCc2nnc(-c3ccccc3)o2)cc1 | inactive |  |
| Cn1c(=O)c2c(nc(N3CCCCCC3)n2CC(O)COc2ccc(Cl)cc2)n(C)c1=O (stereo unspecified) | inactive |  |

| SMILES | Potency | activity change, negative = inhibition |
| --- | --- | --- |
| CC(=O)N1CCc2cc(S(=O)(=O)NC3CCCCC3)ccc21 | inactive |  |
| COc1cc(C(=O)NNC(=O)CN2C(=O)NC3(CCCC3)C2=O)cc(OC)c1OC | inactive |  |
| COc1ccccc1C(CNC(=O)c1cccc(NS(=O)(=O)c2ccc(Br)cc2)c1)N(C)C (stereo unspecified) | 6.57 µM (active) |  |
| CCCCn1c(N)c(N(CC(C)C)C(=O)C2CSC3(C)CCC(=O)N23)c(=O)[nH]c1=O (stereo unspecified) | inactive |  |
| O=C(N/N=C/c1ccccc1O)C1CCCC1 | inactive |  |
| Cc1ccnc(NC(=O)CNC(=O)c2ccccc2)c1 | inactive |  |
| Nc1c(N(CCO)C(=O)C2CCCCC2)c(=O)[nH]c(=O)n1Cc1ccccc1 | inactive |  |
| C=CCn1c(SCc2ccccc2)nc2c1c(=O)[nH]c(=O)n2C | inactive |  |
| COc1cccc(C2Nc3cccc4cccc(c34)N2)c1 | 7.38 µM (active) |  |
| CC(OC(=O)CCC(=O)c1ccccc1)C(=O)Nc1ccc(F)cc1 (stereo unspecified) | inactive |  |
| O=C(Nc1ccccc1)c1ccc(NC(=O)c2cccs2)cc1 | inactive |  |
| CSc1nc(C)nc2c1c(=O)n(C)c(=O)n2C | inactive |  |
| O=C(O)c1cc(S(=O)(=O)N(Cc2ccccc2)c2ccccc2)ccc1Cl | inactive |  |
| Cc1ccc(-c2csc(SCC(=O)Nc3cc(C)on3)n2)cc1 | inactive |  |
| CCN1C(=NCC(C)C)N[C@@H](CCc2ccccc2)[C@H](C(=O)NCC(C)C)[C@H]1C | inactive |  |
| Cn1nc(C(F)(F)F)c(-c2ccc(F)cc2)c1NC(=O)CSCC(=O)O | inactive |  |
| CCOc1ccc(-n2cnc3c(=O)[nH]c(N)nc32)cc1 | inactive |  |
| CCN(CC(=O)NCc1cccs1)C(=O)c1ccc(OC)c(S(=O)(=O)N2CCOCC2)c1 | inactive |  |
| CCN(CCO)C(=S)Nc1cc(C(=O)OC)ccc1C(=O)OC | inactive |  |
| COc1cccc(NC(=O)CN2CCN(c3nc(-c4cccc(OC)c4)cs3)CC2)c1 | inactive |  |
| COc1ccc(SC[C@H](Cc2ccccc2)N2CCN(CCc3ccccc3)CCC2=O)cc1 | 4.65 µM (active) |  |
| COc1ccc(NS(=O)(=O)c2cccc(C(=O)NCCc3ccc(S(N)(=O)=O)cc3)c2)cc1 | inactive |  |

| SMILES | Potency | activity change, negative = inhibition |
| --- | --- | --- |
| CCO[C@H]1OC(C(=O)N2CCN(Cc3ccccc3)CC2)=C[C@@H](c2cn(C(C)=O)c3ccccc23)[C@@H]1CCCO | 9.28 µM (active) |  |
| COc1ccc(NC(=O)CN(C)CC(=O)Nc2cccc(C(F)(F)F)c2)cc1 | inactive |  |
| CCCCCCSc1ccc([C@@H]2[C@@H]3C(=O)N(CC)C(=O)[C@@H]3[C@]3(C(=O)OC)CCCCN23)cc1OC | 6.57 µM (active) |  |
| O=C(O)c1cccc(N=NN2CCCCCC2)c1 | inactive |  |
| Cc1c(-c2nn(C)c(=O)c3ccccc23)oc2ccc(F)cc2c1=O | 4.15 µM (active) |  |
| Cc1cc(C)n(-c2nc(C(F)(F)F)nc3ccccc23)n1 |  | 14% [at 5.75 µM] |
| Cc1nn(Cc2ccccc2)c(C)c1C(=O)N1CCN(CC(=O)Nc2ccccc2Cl)CC1 | 13.1 µM (active) |  |
| CCN(CC)S(=O)(=O)c1ccc(N2CCOCC2)c(C(=O)O)c1 | inactive |  |
| Cc1nc2nc(SCC(=O)Nc3cccc(F)c3)[nH]c2cc1Br | inactive |  |
| O=C(NCc1cccnc1)c1ccccc1NC(=O)c1c(F)cccc1F | inactive |  |
| Cc1ccc(S(=O)(=O)NCC2CCC(C(=O)N3CCOCC3)CC2)cc1 (stereo unspecified) | inactive |  |
| Cc1[nH]c(C)c(S(=O)(=O)N2CCN(c3cccc(C(F)(F)F)c3)CC2)c1C(=O)N1CCCC1 | inactive |  |
| CCCCN(CCCC)CCC(O)c1cc2c(Cl)cc(Cl)cc2c2cc(C(F)(F)F)ccc12 (stereo unspecified) | 2.6 nM (active) and 2.9 nM (active) |  |
| CCOc1ccc(N(CC(=O)NCc2ccc(OC)cc2)S(=O)(=O)c2c(C)noc2C)cc1 | 9.28 µM (active) |  |
| Cc1nc([N+](=O)[O-])cn1CC(=O)Nc1ccc(Cl)cc1 | inactive |  |
| O=C(NCCCN1CCOCC1)c1ccccc1NS(=O)(=O)c1ccc(F)cc1 | inactive |  |
| CC(Cc1ccccc1)NCCC(c1ccccc1)c1ccccc1 (stereo unspecified) | 14.7 µM (active) |  |
| COc1cccc(CC(=O)Nc2nc(-c3ccc(OC)c(OC)c3)cs2)c1 | inactive |  |
| CCn1nccc1C(=O)Nc1ccc(S(=O)(=O)NC23CC4CC(CC(C4)C2)C3)cc1 | 6.57 µM (active) |  |
| COc1ccc(CC(=O)Nc2ccc3c(c2)CCC3)cc1S(=O)(=O)N1CCOCC1 | inactive |  |
| CSC1=N/C(=C\C=C\c2cccs2)C(=O)S1 | 5.22 µM (active) |  |
| CN(C)CCCNC(=S)N1CCC(c2nc3ccccc3[nH]2)CC1 | inactive |  |
